Results taken from PubChem BioAssay (NCATS).
Values joined by “and” are separate entries in the source; they are usually repeats but may differ in a detail not shown here. Identical values can stand only once. Records with an inconclusive call do not appear. Where a call stands in place of a potency, no number is given. Active and inactive are the calls of the source. Calls follow the shape of the full dose curve.

What was measured:
[1] = Cytotoxicity counterscreen for inhibitors of SARS-CoV-2 cell entry (AID 1645845); settings: cell viability (SARS-CoV-2 entry assay cells); series mostly up to 57.1 µM; also: nearly all actives have a fitted effect of over 50% in size
Procedure, shortened: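 Expi293F/hACE2 cells seeded overnight; cpd pin-transferred in DMSO, 1 h preincubation, + media, 48 h 37 C 5% CO2; ATPLite 1step luminescence; normalized to cells and no cells.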

[2] = Primary qHTS to identify inhibitors of SARS-CoV-2 cell entry (AID 1645846); settings: SARS-CoV-2 pseudovirus cell entry assay, luminescence; activity change, negative = inhibition: at 57.1 µM (top of the series) unless noted; series mostly up to 57.1 µM; also: nearly all actives have a fitted effect of over 45% in size; also: potency is read from the fitted curve at half-maximal effect
Procedure, shortened: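 HEK293-ACE2 (Expi293F, stable hACE2), 1500 cells/well, o/n 37C; cpd 23 nL pin, 1 h; MLV-PP w/ SARS-CoV-2-S (Wuhan-Hu-1, Δ19 C-term); 48 h 37C; Bright-Glo luminescence; normalized vs S-PP and bald PP.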

| Compound | Potency [1] | Potency [2] | activity change, negative = inhibition [2] |
| --- | --- | --- | --- |
| CCN1CCN(c2cc3c(cc2F)c(=O)c(C(=O)O)cn3C2CC2)CC1 | inactive | inactive |  |
| Cn1c(NCCN(CCO)CCCc2ccc([N+](=O)[O-])cc2)cc(=O)n(C)c1=O | inactive |  | -16.7% and 1.27% |
| CC1(O)CC(c2nc(-c3ccc4ccc(-c5ccccc5)nc4c3)c3c(N)nccn23)C1 (stereo unspecified) | inactive |  | -23.9% |
| C[C@@H]1CCN(C(=O)CC#N)C[C@@H]1N(C)c1ncnc2[nH]ccc12 | inactive |  | -1.42% |
| C=C1C(=CC=C2CCC[C@]3(C)[C@@H]([C@H](C)C=C[C@H](C)C(C)C)CC[C@@H]23)C[C@@H](O)C[C@@H]1O | inactive | inactive |  |
| C[C@H](CN1CCCC1)C(=O)c1ccc(C(F)(F)F)cc1 | inactive |  | -4.68% |
| CC(C)(C)C(O)/C=C/c1ccc2c(c1)OCO2 (stereo unspecified) | inactive |  | -17.5% |
| CC(C)(C)c1cc(C(=O)O)c(NC(=O)Nc2ccc3[nH]ncc3c2)s1 | inactive | inactive |  |
| COc1ccccc1-c1cccc(-c2c(O)c3cc(C#N)c(Cl)cc3[nH]c2=O)c1 | inactive |  | -22.8% |
| CS(=O)(=O)c1ccc(C(=O)Nc2ccc(Cl)c(-c3ccccn3)c2)c(Cl)c1 | inactive |  | -12.8% and -5.84% |
| CC(=O)OCCN1C(=O)c2c(C)nc3ccc(S(=O)(=O)N4CCOCC4)cc3c2C1=O | inactive |  | 2.17% |
| CC(C)(C)NCC(O)c1ccc(O)c(CO)c1 (stereo unspecified) | inactive | inactive |  |
| NCCS | inactive | inactive |  |
| CN1[C@@H]2CC[C@H]1CC(OC(=O)C(O)c1ccccc1)C2 (stereo partly specified) | inactive |  | -6.45% |
| O=C(Nc1cccc(C2=NCCN2)c1)Nc1cccc(C2=NCCN2)c1 | inactive | inactive |  |
| O=C1CCCC2=C1C(c1[nH]ncc1Cl)N=C(Nc1nc3ccccc3o1)N2 (stereo unspecified) | inactive |  | -4.23% |
| CC(=O)Oc1cccc(C)c1 | inactive |  | 0.724% |
| CCCCn1c(=O)n(Cc2ccccc2F)c(=O)c2[nH]c(Cc3ccc(NC(C)=O)cc3)nc21 | inactive | inactive |  |
| c1ccc(-c2nn3c(c2-c2ccnc4cc(OCCN5CCOCC5)ccc24)CCC3)nc1 | inactive |  | 3.16% |
| CNC(=O)c1ccc(N2C(=S)N(c3ccc(C#N)c(C(F)(F)F)c3)C(=O)C2(C)C)cc1F | inactive | 22.4 µM (active) |  |
| CCCCC(CC)COC(=O)c1ccc(N(C)C)cc1 (stereo unspecified) | inactive |  | 4.94% |
| CC(C)[C@H](CO)Nc1nc(Nc2ccc(C(=O)O)c(Cl)c2)c2ncn(C(C)C)c2n1 | inactive |  | -17.7% |

| Compound | Potency [1] | Potency [2] | activity change, negative = inhibition [2] |
| --- | --- | --- | --- |
| OCCn1cc(-c2cnc3nnn(Cc4ccc5ncccc5c4)c3n2)cn1 | inactive | inactive |  |
| CC(=O)OCC(=O)[C@@]1(O)[C@H](C)C[C@H]2[C@@H]3C=C(C)C4=Cc5c(cnn5-c5ccccc5)C[C@]4(C)[C@@H]3[C@@H](O)C[C@@]21C | inactive | inactive |  |
| CC(C)C[C@H](NC(=O)[C@@H](O)[C@H](N)Cc1ccccc1)C(=O)O | inactive |  | -29.5% |
| CS(=O)(=O)Nc1ccc([N+](=O)[O-])cc1Oc1ccccc1 | inactive |  | -13.1% and -8.45% |
| CC(C)OC(=O)C1=CN(C(=O)c2ccc(F)c(F)c2)CC(C)(C)c2c1[nH]c1ccccc21 | inactive |  | -3.59% |
| NC(=O)c1ccc(N(C(N)=O)c2c(F)cccc2F)nc1-c1ccc(F)cc1F | inactive |  | -20.8% |
| CCc1cc(Nc2nccc(-c3c(-c4ccc(OC)c(C(=O)Nc5c(F)cccc5F)c4)nc4ccccn34)n2)c(OC)cc1N1CCC(N2CCN(S(C)(=O)=O)CC2)CC1 | inactive | inactive |  |
| COc1nc(C)cnc1NS(=O)(=O)c1cccnc1-c1ccc(-c2nnco2)cc1 | inactive | inactive |  |
| CCCCCCCC(=O)OCC(O)CO (stereo unspecified) | inactive |  | -24.7% |
| CC1(C)Cc2c(-c3ccccc3)c(-c3ccc(Cl)cc3)c(CC(=O)O)n2C1 | inactive |  | -28.3% |
| O=C(O)[C@@H](c1ccc(OCc2ccc3ccccc3n2)cc1)C1CCCC1 | inactive |  | -23.5% |
| O=C(O)CC(O)C(=O)O (stereo unspecified) | inactive | inactive |  |
| COc1cc2c(cc1OC)CC(=O)N(CCCN(C)C[C@H]1Cc3cc(OC)c(OC)cc31)CC2 | inactive |  | -5.42% and -13.8% |
| CCCCCN(CCC12CC3CC(CC(C3)C1)C2)C(=O)NCCCc1ccncc1 | inactive |  | -12.6% |
| [O-][n+]1cccc(/C(Cl)=N/OC[C@@H](O)CN2CCCCC2)c1 | inactive | inactive |  |
| CC1=NN(c2ccccc2)C(=O)C1 | inactive |  | 0.769% and -7.18% |
| O=C1NS(=O)(=O)c2ccccc21 | inactive |  | -23.6% |
| COc1cc(Nc2ncc(F)c(Nc3ccc4c(n3)NC(=O)C(C)(C)O4)n2)cc(OC)c1OC | inactive | inactive |  |
| COCCNCCCn1c(C(=O)CF)c(-c2ccc(C)cc2)c2c(N)ncnc21 | inactive | inactive |  |
| Cc1ccccc1N=Nc1ccc(N=Nc2c(O)ccc3ccccc23)c(C)c1 | inactive |  | -23% |
| CC[C@H](Nc1ncnc2nc[nH]c12)c1nc2cccc(F)c2c(=O)n1-c1ccccc1 | inactive |  | -11% |
